Source: PubChem (National Center for Advancing Translational Sciences (NCATS))
Shown is part of a subset that was picked to be rich in hits.
Cycloheximide cs: counter-screen hit for Shiga toxin inhibitors, cycloheximide; actives 12% (n = 300,000); max response, %; cell reporter, cycloheximide protein synthesis inhibition counterscreen; AID 2314; in the data active = max response mostly above about 13%, no sharp cut-off; inactive = mostly below about 14%; also: read at 38.3 µM for the half of the compounds with a filed dose
AmpC inh detg: inhibitors of E. coli AmpC beta-lactamase with detergent; AmpC hydrolysis of nitrocefin, absorbance 480 nm, 0.01% Triton; Potency, µM (titrated, usually from 114 µM), most hits filed as inhibitors; P00811; AID 485294; actives 0.041% (n = 370,000); also: nearly all actives have a fitted effect of over 25% in size
Target sequence (P00811 whole entry, looked up): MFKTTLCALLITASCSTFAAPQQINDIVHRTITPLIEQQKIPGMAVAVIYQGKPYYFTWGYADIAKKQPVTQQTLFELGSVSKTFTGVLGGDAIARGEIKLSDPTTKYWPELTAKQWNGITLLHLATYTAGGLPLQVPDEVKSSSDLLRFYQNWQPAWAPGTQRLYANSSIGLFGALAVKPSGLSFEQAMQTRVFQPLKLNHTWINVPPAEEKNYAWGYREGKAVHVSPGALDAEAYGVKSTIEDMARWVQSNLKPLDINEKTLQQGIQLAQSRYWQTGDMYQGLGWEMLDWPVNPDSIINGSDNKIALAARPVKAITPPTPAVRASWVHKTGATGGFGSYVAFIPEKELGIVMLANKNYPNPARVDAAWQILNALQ
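20 mM phosphate pH 7.0 + 0.01% (detergent screen) or 0.0001% Triton X-100; 5.3 nM AmpC reagent; cpd preinc 15 min RT; nitrocefin (800 uM stock) to start; A480 q20 s × 4 min; Activity was normalised to no-enzyme and no-compound control wells.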
Shiga toxin inh: Shiga toxin inhibition; Vero cells, Shiga toxin protein synthesis inhibition reporter; inhibition, % at 38.7 µM; actives 9.2% (n = 290,000); in the data active = inhibition mostly above about 28%, no sharp cut-off; inactive = mostly below about 43%
AmpC no deterg: blocks E. coli AmpC beta-lactamase in detergent-free assay | Potency, µM (doses to about 57.1 µM), hits mostly inhibitors | P00811 | actives 0.52% (n = 330,000) | AmpC nitrocefin hydrolysis, absorbance 480 nm, 0.0001% Triton | AID 485341; also: nearly all actives have a fitted effect of over 20% in size
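AmpC (5.3 nM in the dispensed reagent) in 20 mM phosphate pH 7.0 with 0.01% (detergent screen) or 0.0001% Triton X-100 was preincubated with compounds for 15 min at room temperature. Nitrocefin was then added from an 800 uM solution, and hydrolysis was followed at 480 nm.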
NS1 function inh: influenza NS1 inhibition. actives 0.4% (n = 270,000). Potency, µM (titrated, usually from 46.1 µM); calls by dose curve; also: actives are rising curves; nearly all actives have a fitted effect of over 50% in size
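Growth recovery, yeast-based: influenza A NS1 expressed in S. cerevisiae causes slow growth, and suppressors are detected by OD600. The parent strain without NS1 is used as positive control.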
A number is an active result. Unless noted, calls follow the shape of the dose curve; as a rule, active = well fitted curve in the direction sought with a large enough effect; inconclusive = small, poorly fitted or top-dose-only effect, or another doubt; inactive = no such curve, though single readings can be large; an effect the other way counts as inactive or inconclusive.

What do the screens show for `Cc1ccc(Cn2c(CNS(=O)(=O)c3cccc([N+](=O)[O-])c3)nc3cccnc32)cc1`?
AmpC inh detg: inactive

What do the screens show for `CC(=O)Nc1nccc(-c2cc(-c3ccccc3)no2)n1`?
Cycloheximide cs: 30.2; AmpC inh detg: inactive; Shiga toxin inh: 53.3; AmpC no deterg: inactive; NS1 function inh: inactive

What do the screens show for `COC(=O)c1cnn(-c2nc(-c3ccccc3)cs2)c1N`?
Cycloheximide cs: 42; AmpC inh detg: inactive; Shiga toxin inh: 40; AmpC no deterg: inactive; NS1 function inh: inactive

How did COc1cc(OC)cc(C(=O)n2cnnc2N)c1 do in these assays?
Cycloheximide cs: inactive; AmpC inh detg: inconclusive; Shiga toxin inh: inactive; AmpC no deterg: inactive; NS1 function inh: inactive

What do the screens show for `Cc1ccc(O)c(C2=Nc3ccccc3N=C(c3ccco3)C2)c1`?
Cycloheximide cs: 24; AmpC inh detg: inactive; Shiga toxin inh: inactive; AmpC no deterg: inactive; NS1 function inh: inactive

What do the screens show for `COc1ccc(C(=O)n2nc(-c3ccccc3)nc2SC)cc1`?
Cycloheximide cs: inactive; AmpC inh detg: inactive; Shiga toxin inh: inactive; AmpC no deterg: inactive; NS1 function inh: inactive

How did COc1ccccc1-c1cc(C(=O)N2CCCc3ccccc32)no1 do in these assays?
Cycloheximide cs: 60.1; AmpC inh detg: inactive; Shiga toxin inh: 71.9; AmpC no deterg: inactive

Results for COc1ccc(/C(C)=N\NC(=O)c2ccc3c(c2)OCO3)cc1OC ?
Cycloheximide cs: 39; AmpC inh detg: inactive; Shiga toxin inh: inactive; AmpC no deterg: inactive

How did O=C(NCCCN1CCCC1=O)Nc1ccc([N+](=O)[O-])cc1 do in these assays?
Cycloheximide cs: 18; AmpC inh detg: inactive; Shiga toxin inh: inactive; AmpC no deterg: inactive; NS1 function inh: inactive

What do the screens show for `CC(C)CCC(O)(c1ccccc1)C(CN1CCOCC1)c1ccccc1` (stereo not drawn)?
Cycloheximide cs: inactive; AmpC inh detg: inactive; Shiga toxin inh: inactive; AmpC no deterg: inactive; NS1 function inh: inactive

How did O=C(O)c1ccc(/C=N\N=C2c3ccccc3-c3ccccc32)cc1 do in these assays?
NS1 function inh: inactive

Results for CCOC(=O)C1CCN(C(=O)c2cc3c(=O)n4cccc(C)c4nc3s2)CC1 ?
Cycloheximide cs: inactive; AmpC inh detg: inactive; Shiga toxin inh: inactive; AmpC no deterg: inactive; NS1 function inh: inactive

What do the screens show for `COc1ccc(Oc2nccc(-c3ccccc3)c2C#N)cc1`?
Cycloheximide cs: 77; AmpC inh detg: inactive; Shiga toxin inh: 133; AmpC no deterg: inactive; NS1 function inh: inactive

What do the screens show for `CS(=O)(=O)N(CC(=O)NC1CC2CCC1C2)c1ccc(Oc2ccccc2)cc1` (stereo not drawn)?
Cycloheximide cs: 15; AmpC inh detg: inactive; Shiga toxin inh: inactive; AmpC no deterg: inactive; NS1 function inh: inactive

How did Cc1ccc(C)c(N2CCN(CCCNC(=O)c3ccc4nc(N5CCCCC5)sc4c3)CC2)c1 do in these assays?
AmpC inh detg: inactive

Results for C(=N\Nc1nc(-c2ccccc2)cs1)/c1ccncc1 ?
Cycloheximide cs: 43; AmpC inh detg: inactive; Shiga toxin inh: 51; AmpC no deterg: inactive; NS1 function inh: inactive

How did O=C(Nc1ccccc1)c1cccc(-c2nnc(-c3ccccc3)o2)c1 do in these assays?
Cycloheximide cs: 17; AmpC inh detg: inactive; Shiga toxin inh: inactive; AmpC no deterg: inactive; NS1 function inh: inactive

Results for Cc1cccc(C)c1N=C1NN=C(c2ccccc2F)CS1 ?
Cycloheximide cs: inactive; AmpC inh detg: inactive; Shiga toxin inh: inactive; AmpC no deterg: inactive; NS1 function inh: inactive

How did CCC(CC)C(=O)Nc1cc(NC(=O)C(CC)CC)cc(C(=O)O)c1 do in these assays?
Cycloheximide cs: inactive; AmpC inh detg: inactive; Shiga toxin inh: inactive; AmpC no deterg: inactive; NS1 function inh: inactive

What do the screens show for `O=C(O)c1ccc(CSCc2ccccc2Cl)o1`?
Cycloheximide cs: inactive; AmpC inh detg: inactive; Shiga toxin inh: inactive; AmpC no deterg: inactive; NS1 function inh: inactive

Results for Cc1ccc(C(=O)Nc2cccnc2Cl)cc1Cl ?
Cycloheximide cs: 34.8; AmpC inh detg: inactive; AmpC no deterg: inactive; NS1 function inh: inactive

Results for CCc1ccc2nc(NC(=O)c3ccc(N4C(=O)CCC4=O)cc3)sc2c1 ?
Cycloheximide cs: 22; AmpC inh detg: inactive; Shiga toxin inh: 38; AmpC no deterg: inactive; NS1 function inh: inactive
